Assay outcomes from PubChem BioAssay.
The entries come from a sample that favours hits as a whole.
Dicer processing – inhibitors of human Dicer processing of pre-microRNA. Q9UPY3. cat-ELCCA pre-miR-21 Dicer processing, chemiluminescence; stronger effect = higher value. z-score at 25 µM. hit rate 6% among 47,000; in the data active means z-score above about 3, passing the limit was not always enough;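 further: plate controls were vehicle for no effect and no enzyme for full effect; higher signal means more uncleaved substrate so more Dicer inhibition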
Target sequence (Q9UPY3 whole entry, looked up): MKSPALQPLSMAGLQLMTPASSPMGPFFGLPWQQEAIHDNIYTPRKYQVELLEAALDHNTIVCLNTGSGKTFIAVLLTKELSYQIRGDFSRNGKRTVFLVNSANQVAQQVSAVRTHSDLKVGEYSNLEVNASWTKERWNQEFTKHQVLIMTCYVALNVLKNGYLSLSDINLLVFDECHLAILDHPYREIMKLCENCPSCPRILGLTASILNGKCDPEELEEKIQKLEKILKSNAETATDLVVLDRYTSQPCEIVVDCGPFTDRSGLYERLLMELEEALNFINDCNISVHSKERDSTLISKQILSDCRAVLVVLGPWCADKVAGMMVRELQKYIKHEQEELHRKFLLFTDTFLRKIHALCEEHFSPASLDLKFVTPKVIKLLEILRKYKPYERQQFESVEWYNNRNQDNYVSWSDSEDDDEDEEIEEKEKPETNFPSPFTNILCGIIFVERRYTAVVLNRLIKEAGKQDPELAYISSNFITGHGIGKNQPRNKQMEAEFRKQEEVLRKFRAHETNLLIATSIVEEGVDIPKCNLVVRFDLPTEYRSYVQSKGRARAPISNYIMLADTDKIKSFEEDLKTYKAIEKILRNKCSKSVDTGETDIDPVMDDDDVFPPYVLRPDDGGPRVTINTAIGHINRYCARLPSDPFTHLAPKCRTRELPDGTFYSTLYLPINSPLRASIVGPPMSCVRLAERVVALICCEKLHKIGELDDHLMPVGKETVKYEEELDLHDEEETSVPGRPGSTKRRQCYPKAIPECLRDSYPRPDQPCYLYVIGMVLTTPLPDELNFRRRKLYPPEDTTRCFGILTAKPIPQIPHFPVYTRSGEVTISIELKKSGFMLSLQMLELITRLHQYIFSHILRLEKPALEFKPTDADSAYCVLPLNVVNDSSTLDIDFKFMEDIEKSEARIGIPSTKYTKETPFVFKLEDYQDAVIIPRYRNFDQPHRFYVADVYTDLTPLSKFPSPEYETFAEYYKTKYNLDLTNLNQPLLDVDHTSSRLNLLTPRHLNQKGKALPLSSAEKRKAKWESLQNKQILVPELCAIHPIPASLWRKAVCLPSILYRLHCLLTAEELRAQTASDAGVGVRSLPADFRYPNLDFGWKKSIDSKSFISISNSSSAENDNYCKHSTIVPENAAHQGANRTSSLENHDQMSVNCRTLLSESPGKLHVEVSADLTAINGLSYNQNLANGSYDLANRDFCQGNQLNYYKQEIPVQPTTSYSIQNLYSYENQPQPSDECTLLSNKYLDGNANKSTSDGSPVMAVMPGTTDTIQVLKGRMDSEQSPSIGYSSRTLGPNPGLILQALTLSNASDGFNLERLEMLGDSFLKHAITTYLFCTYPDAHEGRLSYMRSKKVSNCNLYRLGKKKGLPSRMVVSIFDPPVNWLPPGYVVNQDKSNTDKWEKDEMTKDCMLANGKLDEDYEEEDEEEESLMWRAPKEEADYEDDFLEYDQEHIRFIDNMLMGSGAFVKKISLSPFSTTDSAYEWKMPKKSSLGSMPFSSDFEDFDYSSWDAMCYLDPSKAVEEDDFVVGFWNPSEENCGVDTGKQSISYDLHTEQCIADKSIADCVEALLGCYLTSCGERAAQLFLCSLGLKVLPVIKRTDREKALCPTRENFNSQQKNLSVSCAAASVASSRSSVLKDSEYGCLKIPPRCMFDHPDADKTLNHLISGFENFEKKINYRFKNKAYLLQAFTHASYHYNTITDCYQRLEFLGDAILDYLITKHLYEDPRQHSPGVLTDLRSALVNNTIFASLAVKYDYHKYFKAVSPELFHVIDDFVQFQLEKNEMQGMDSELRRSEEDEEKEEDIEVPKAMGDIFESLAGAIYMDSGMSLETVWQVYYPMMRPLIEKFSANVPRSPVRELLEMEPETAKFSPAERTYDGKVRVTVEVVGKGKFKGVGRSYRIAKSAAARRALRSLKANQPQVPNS
Starred values were filed as active, the others as inactive.

SMILES	Dicer processing
O=C(O)c1cccc(CSc2cccs2)c1	-0.83
Cc1c(C)c(C)c(S(=O)(=O)N2CC(C)CC(C)C2)c(C)c1C (stereo not given)	2.3
CC1CCCC(C)N1C(=O)Cn1cc(C(=O)C2CCCCC2)c2ccccc21 (stereo not given)	-4.1
Cc1ccc(NC(=O)/C=C/C(=O)Nc2ccc(C)c(Cl)c2)cc1Cl	0.84
O=C(NCC1CCCO1)C1Sc2nnc(-c3ccccc3)n2NC1c1ccc(F)cc1 (stereo not given)	-0.07
CC(=O)N1[C@@H](C(=O)O)C(C)(C)S[C@H]1c1ccccc1	1.4
CCOC(=O)c1cc(C)nc(N2CCCCC2)c1C#N	0.2
CCOC(=O)C(C(=O)NCC1CCCO1)C1CCCCC1 (stereo not given)	4*
Cc1ccc(-c2cc3ccccc3[nH]2)cc1	16*
COc1ccccc1-n1cnc2cc(NCc3ccco3)ccc21	6.5*
C=CCN1C(C(=O)c2ccccc2)=C(OC(C)=O)c2ccccc2S1(=O)=O	-0.22
C=C(C)Cc1c(COC)[nH]c(=S)[nH]c1=O	1
O=C1Nc2ccc(S(=O)(=O)Nc3ccccc3O)c3cccc1c23	8*
O=C(O/N=C1\CCCc2[nH]c3ccccc3c21)c1c(Cl)cccc1Cl	0.65
CC1(C)CC(=O)C=C(SCc2ccc(Cl)cc2)S1	4*
COc1ccc(N2CCN(C(=O)c3cc4n(n3)C(C(F)(F)F)CC(c3ccco3)N4)CC2)cc1 (stereo not given)	0.83
CC(ONC(=O)c1cc(C(F)(F)F)cc(C(F)(F)F)c1)C(=O)Nc1ccc(Cl)cc1 (stereo not given)	-0.69
Cc1ccc2[nH]c(=O)cc(C(=O)OCC(=O)c3ccc(Br)cc3)c2c1	-0.05
CC(=O)OC[C@@H](OC(C)=O)[C@@H](OC(C)=O)[C@H](OC(C)=O)C(=O)O	-0.61
CCOC(=O)c1sc(=S)n(C)c1C	2.9
Cc1cc2c(cc1C)CSC(C)(C)SC2	0.22
O=c1c2cc(-c3ccccc3)sc2ncn1Cc1ccc(F)cc1	0.66
CC(=O)Nc1nc(NC(C)=O)nc(-c2ccccc2C(F)(F)F)n1	2.5
CCOc1ccc(/C(O)=C2\C(=O)C(=O)N(c3nnc(C)s3)C2c2ccc(Cl)cc2)cc1 (stereo not given)	-0.05
O=[N+]([O-])c1ccc2c(c1)c(CO)cn2Cc1ccccc1	-0.16
SMILES	Dicer processing
CC(C)c1c(O)nc(SCCN2CCOCC2)[nH]c1=O	-0.1
Cc1ccc2nc(-c3cc(N)ccc3Cl)oc2c1	4*
CCOC(=O)N/N=C/c1cc(C(F)(F)F)cc(C(F)(F)F)c1	-0.34
COc1ccc(C(=O)/C=C(\C(=O)c2ccccc2)c2ccccc2)cc1CN1CCOCC1	2.9
CCN(CC)c1cccc(Oc2nc([N+](=O)[O-])nn2Cc2ccccc2F)c1	1.4
N=C1SCC(=O)N1c1ccc(Cl)cc1Cl	-0.92
CCCc1cnc(N2CCCNCC2)nc1	-1.1
CC1(C)CC(=O)C2=C(C1)Nc1ccccc1NC2c1ccc([N+](=O)[O-])o1 (stereo not given)	-0.3
Cc1nnc(NC(=O)CSc2ccccn2)s1	0.78
CCOC(=O)c1ccc(NC(=S)NN)cc1	3.5*
COc1ccc(OC2C(=O)N(Cc3ccc(F)cc3)C2c2ccc3c(c2)OCO3)cc1 (stereo not given)	3.6*
O=C(N/N=C/c1ccc(Cl)cc1)c1cc(=O)nc2sccn12	0.42
Cc1cc(NC(=O)Nc2cc(S(=O)(=O)N(C)C)ccc2C)c(C(F)(F)F)o1	0.62
CCn1c(NCc2ccncc2)nc2ccccc21	2
CSc1c(C#N)c(-c2cccs2)nn1C(=O)C(C)(C)C	-2.6
Cc1nc(N)nc(N/N=C/c2ccccn2)n1	1.4
CC(C)(C)C(=O)Oc1ccc2c(=O)c(Oc3ccccc3Br)coc2c1	-0.06
C/C(=N\NC(=O)CN1C(=O)CSc2ccccc21)c1ccco1	-0.42
Cc1nnc(N2C(=O)c3oc4ccccc4c(=O)c3C2c2cccc(OCc3ccccc3)c2)s1 (stereo not given)	-0.16
CCOC(=O)C1=C(C)NC2=C(C(=O)CC(c3ccccc3)C2)C1c1ccccc1Cl (stereo not given)	3.7*
CN1N=C2c3ccccc3CCC2C1c1ccc(F)cc1 (stereo not given)	0.59
O=C1OC(c2ccc(Cl)cc2)=N/C1=C/c1cccc([N+](=O)[O-])c1	3.6*
Cn1nnnc1SCC(=O)N1CCN(S(=O)(=O)c2ccccc2)C1	0.44
O=C(O)c1csc(-c2ccccc2)c1Cc1ccccc1	0.38
CCCCc1ccc(N2CC(C(=O)Nc3sc4c(c3C#N)CCCC4)CC2=O)cc1 (stereo not given)	-3.6
SMILES	Dicer processing
CCOC(=O)c1cnc2c(F)ccc(F)c2c1Oc1cncc(Cl)c1	0.07
Fc1ccc(C2Sc3ccccc3N=C3c4ccccc4SCC32)cc1 (stereo not given)	-2.3
CCCCCOC(=O)C1=C(C)NC2=C(C(=O)CCC2)C1c1ccc(OC)c(Br)c1 (stereo not given)	-0.77
COC(=O)c1c(-c2c(Cl)cccc2Cl)noc1C(=O)N/N=C/c1c(Cl)cccc1Cl	0.1
CCOC(=O)CNC(=O)c1ccccc1Cl	1.3
COc1ccc(C2CC(=O)C3=C(C2)Nc2ccccc2NC3c2cccc3ccccc23)cc1 (stereo not given)	-1.4
O=C1CC(N2CCN(c3ccccc3O)CC2)C(=O)N1c1ccccc1F (stereo not given)	2.3
O=c1sc2ccccc2c(NCCCN2CCOCC2)c1[N+](=O)[O-]	-0.32
O=C(COc1ncnc2cc(Cl)ccc12)c1ccc(F)cc1	1.2
CCOC(=O)c1cc(S(=O)(=O)C(C)C)c(SC)s1	3.8*
COC(=O)c1c(C)oc2ccc(OC(C)C(=O)O)cc12 (stereo not given)	-0.16
O=c1[nH]c(-c2cc(Br)cs2)nc2ccc(Cl)cc12	-1.1
COc1ccc(C2CC(=O)C3=C(C2)NC(C)=C(C(=O)OCC(C)C)C3c2ccc3c(c2)OCO3)cc1 (stereo not given)	-0.15
CC1CN(CN2C(=O)c3ccccc3C2=O)CC(C)O1 (stereo not given)	3.4*
O=C(Cn1nnc(-c2ccccc2C(F)(F)F)n1)NNS(=O)(=O)c1cccc(Cl)c1	0.86
O=C(Oc1ccc(Cl)c2cccnc12)c1cccnc1	3.5*
CC(=O)Nc1nc2ccc(NC(=O)c3sc4ccccc4c3Cl)cc2s1	0.3
CCOC(=O)c1ccc(-n2sc3c(c2=S)-c2ccccc2NC3(C)C)cc1	0.62
COc1ccc(NC2CC(=O)N(c3cccc4ccccc34)C2=O)cc1 (stereo not given)	-0.63
N#C/C(=C\c1c(Cl)cccc1Cl)C(N)=O	1.4
Clc1ccc(OCc2nc3c4cnn(Cc5ccccc5)c4ncn3n2)cc1	-0.75
COc1ccc(N2C(=O)C3CC=CC(C)C3C2=O)cc1 (stereo not given)	5.5*
Cc1ccc2oc(=O)n(CCC(=O)O)c2c1	2.6
Cc1nc2ccc(Br)cc2c(=O)o1	-0.27
O=S(=O)(NCc1ccncc1)c1ccc(Br)cc1	1.8
Cc1cccc(OCc2nc(-c3ccccn3)no2)c1	3.5
CCN1C(=O)C2(/C(=C(/O)c3ccc4c(c3)CC(C)O4)C(=O)C(=O)N2CCCN(C)C)c2ccccc21 (stereo not given)	4.3*
